Consider 36 sequences from the supplement of paper PMC7726561.

In all, about 1,100 sequences were measured (“thermal melting temperature (Tm) of peptide-HLA complex”: median about 58, lowest 2% from about 42 on). The full list was thinned out, with the lowest values kept by preference.
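Further: lysates heated 10 min at 37–73 °C, complexes pulled down with pan-HLA I antibody, peptide signal by DIA-MS relative to 37 °C, Tm where half the complex is unfolded.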

In the test the target is HLA-A*02:01. As to the kind of experiment: thermal melting temperature (Tm) of peptide-HLA complex; higher = more thermostable pHLA complex. The following applies: C1R-A*02:01.
FLLLPGPSAA yielded a thermal melting temperature of 47 °C.
To NVIERLQEA belongs 57.2 °C; to FMFDEKLVTV, 58.5 °C.
To NLFNRYPAL belongs 58.4 °C; to LADETLLKV, 55.2 °C; to NLLEIAPHL, 52.1 °C.
To FLPDPSALQNL belongs 55 °C; to GLDPQGDRSFL, 57 °C.
The sequence HLAIKLEQV gave a thermal melting temperature of 59.5 °C.
For the sequence QLLPSIPQL, the thermal melting temperature turned out to be 53.7 °C.
YIYDKDMEII registered a thermal melting temperature of 57.2 °C.
To GMDRYLIYV belongs 60.9 °C.
To HLDEAIHVL belongs 51.9 °C; to ALFPGDVDRL, 54.3 °C.
With QMISRIEYV the figure was 59.7 °C; with SLLQTLYKV, 63.6 °C.
In turn, VLGPKIEAV had a thermal melting temperature of 55.5 °C.
In turn, KLQDQIFNL returned a thermal melting temperature of 56 °C.
RLGEAEGLMKV had a thermal melting temperature of 56.4 °C.
With RVISELQEA the figure was 40.7 °C; with KIFEMGPVFTL, 52.7 °C.
With ALGPGVPHI the figure was 58 °C; with TLSQAIVKV, 54.1 °C; with LLVDVEPKV, 55.5 °C.
With AQFEHTILL the figure was 58.1 °C.
Consider ALAPAPPQV, for which the thermal melting temperature turned out to be 62.1 °C.
To ALAPGVRAV belongs 60.2 °C; to SLHEFLVNL, 61.5 °C.
With LLQEVEHQL, the thermal melting temperature came to 57.8 °C.
With YLPDIIKDQKA the figure was 55.4 °C; with AMNISVPQV, 58.1 °C; with LLAILPEAARA, 60 °C.
The sequence LLPSEGIVHL displayed a thermal melting temperature of 41.3 °C.
On to NIIPYITNV, for which the thermal melting temperature came out at 51.4 °C.
With FLDITNPKAV the figure was 40.7 °C.
FLPQGFPDSV: the thermal melting temperature is 45.8 °C.
